From PubChem BioAssay (NCI)
This is part of a sample that, as a whole, favours compounds with a hit. Of some 83,000 tested, about 20% had one in any assay.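 48-hour exposure, single concentration, 96-well plates; percent growth endpoint where 0 means no net growth. Active: below 10.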 Unmarked numbers belong to inactive results. Calls of active or inactive are those of the source.

Each molecule was assayed on EKVX NSCLC (assay: NCI-60 one-dose screen, 48 h (100 = growth as untreated, 0 = no growth, -100 = all killed)). Details: 10 µM unless noted.

SMILES	growth
Cc1ccc(-c2nc(C(Cl)Cl)nc3cc(C)nn23)cc1	5.75% (active)
O=C(Nc1nc(C(=O)N2CCN(C(c3ccccc3)c3ccccc3)CC2)cs1)c1ccc(NC2CCCCC2)c([N+](=O)[O-])c1	77.9%
COc1cc(-c2nc3ccc(C)cc3[nH]2)ccc1OCC(=O)N=Nc1c(O)[nH]c2ccc(Cl)cc12	50.7%
C=C1C(=O)O[C@H]2[C@H]1CC/C(COC(=O)NCCCCCCCCNC(=O)OC/C1=C/CC[C@@]3(C)O[C@H]3[C@H]3OC(=O)C(=C)[C@@H]3CC1)=C\CC[C@@]1(C)O[C@@H]21	-82.4% (active)
Nc1c(C(=O)Nc2ccncc2)sc2nc3c(cc12)CCCCC3	74.2%

These molecules were tested on SN12C renal in the same assay as above. Details: 10 µM unless noted.

SMILES	growth
CCN(CC)CCOc1nc2c3ccc(Cl)cc3nn2c2ccccc12	19.9%
C=C(c1ccc(C(=O)O)cn1)c1cc2c(cc1C)C(C)(C)CCC2(C)C	95.7%
CCn1cc(C(=O)NN=C2CCCCCC2)c(=O)c2ccc(C)nc21	85.5%
Cc1c2cc[nH]c(=O)c2c(C)c2c1[nH]c1ccc(OC(=O)c3ccccc3)cc12	32.3%
C#Cc1cccc(Nc2nc3ccc([N+](=O)[O-])cc3nc2Nc2cccc(C#C)c2)c1	-39.1% (active)
COc1cccc(C(=O)OCC(O)C(=O)NC23CC4CC(CC(C4)C2)C3)c1 (stereo not given)	95.5%
COc1ccc2cc(Cn3cc[n+](Cc4ccc5ccccc5c4)c3)ccc2c1	16.9%
Cc1ccc(C(=O)c2ccc(CC(=O)N/N=C/c3ccc(O)cc3O)n2C)cc1	55.7%
O=C(Nc1ccccc1)c1sc(-c2ccccc2)cc1O	105%
COC(=O)c1ccc2c(c1)c1c(C)c3ccncc3c(C)c1n2C	36.1%
O=C(O)c1cccc(N/C=C/C(=O)c2cc3cc(Br)ccc3oc2=O)c1	94.1%
O=C(N/N=C/c1ccc([N+](=O)[O-])cc1)c1ccc2nc(-c3ccc(Cl)cc3)[nH]c2c1	19.6%
CCCCN1C(=O)/C(=c2\sc3n(c2=O)NC2C(N=3)N(CC)C(=O)N2CC)c2ccccc21 (stereo not given)	50.5%
CNCc1cccc2c1OCCOCCN(C)C(=O)CN(C)S(=O)(=O)c1ccc(cc1)-c1cnc(N)c(n1)C(=O)N2	20.7%
COc1ccccc1-n1c(-c2cc(O)ccc2C)cn2c3c(=O)[nH]c(=O)n(C)c3nc12	41.6%
COc1ccc(NC(=O)c2sc3nc(C)c(C(O)c4ccccc4)cc3c2N)cc1 (stereo not given)	36.1%
COc1cc(C2C3=C(COC3=O)N(CCO)c3cc4c(cc32)OCCO4)cc(OC)c1OC (stereo not given)	23.8%
C/C(=C(/c1ccc(Cl)cc1)c1ccc(OCCCN(C)C)cc1)c1ccc(Cl)cc1	93.9%
O=C(CSc1nc2ccc([N+](=O)[O-])cc2[nH]1)Nc1ccc(Br)cc1	46.1%
C[N+](C)(C/C=C/c1ccccc1)Cc1ccccc1	101%

SMILES	growth
C/C(=C(\c1ccc(OCCN2CCCCCC2)cc1)c1ccc(OC(=O)Cc2ccccc2)cc1)c1ccc(Cl)cc1	28.9%
COc1ccc2c(c1)c(-c1nonc1-c1c[nH]c3ccc(Br)cc13)cn2C	59.3%
CCCCCCCCn1ccc2cc(NC(=O)Cn3cc(CN4CCN(CC)CC4)nn3)ccc21	64.1%
C#CC#CC#CC#CC#CC#CC#CC#CC[C@H]1OC[C@@H](COC(=O)O[C@@H](C(=O)O[C@H]2C[C@@]3(O)[C@@H](OC(=O)c4ccccc4)[C@@H]4[C@]5(OC(C)=O)CO[C@@H]5C[C@H](O)[C@@]4(C)C(=O)[C@H](OC(C)=O)C(=C2C)C3(C)C)[C@@H](NC(=O)c2ccccc2)c2ccccc2)O1	50.2%
Cc1cc(C)cc(Nc2ccc([N+](=O)[O-])c(NCCN3CCOCC3)n2)c1	32.2%
CCN=C1C=CC(=C(c2ccc(N(C)C)cc2)c2ccc(N(C)C)cc2)c2ccccc21	-22.2% (active)
CCOC(=O)Cn1c(=O)c2c3ccccc3n(C)c2n2nnc(-c3ccccc3)c12	81.8%
COc1ccc2[nH]cc(-c3nc(-c4cn(C)c5ccncc45)cs3)c2c1	96.2%
COc1ccc2nc(SCC(=O)Nc3ccccc3C)[nH]c2c1	95.2%
CCCCNC1=C(OCC)C(=O)c2ccccc2C1=O	97.2%
COc1ccc(C2=Nc3c/c(=C\c4c(O)[nH]c5cc(Cl)ccc45)ccc3=N2)cc1	96.5%
Nc1ccc([N+](=O)[O-])cc1N=C/C=C/c1ccccc1	50.6%
c1ccc(CNc2ccc3nc(CCC4CCCCC4)[nH]c3c2)cc1	62.8%
COc1ccc2c(c1)c(-c1cc(-c3cn(C)c4ccc(OC)cc34)on1)cn2C	106%
C#CC#CC#CC#CC#CC#CC#CC#CC[C@H]1OC[C@H](COC(=O)O[C@@H](C(=O)O[C@H]2C[C@@]3(O)[C@@H](OC(=O)c4ccccc4)[C@@H]4[C@]5(OC(C)=O)CO[C@@H]5C[C@H](O)[C@@]4(C)C(=O)[C@H](OC(C)=O)C(=C2C)C3(C)C)[C@@H](NC(=O)c2ccccc2)c2ccccc2)O1	46.5%
Cc1ccc(-c2nc(C(Cl)Cl)nc3cc(C)nn23)cc1	40.5%
O=C(Nc1nc(C(=O)N2CCN(C(c3ccccc3)c3ccccc3)CC2)cs1)c1ccc(NC2CCCCC2)c([N+](=O)[O-])c1	85.6%
COc1cc(-c2nc3ccc(C)cc3[nH]2)ccc1OCC(=O)N=Nc1c(O)[nH]c2ccc(Cl)cc12	-56.4% (active)
C=C1C(=O)O[C@H]2[C@H]1CC/C(COC(=O)NCCCCCCCCNC(=O)OC/C1=C/CC[C@@]3(C)O[C@H]3[C@H]3OC(=O)C(=C)[C@@H]3CC1)=C\CC[C@@]1(C)O[C@@H]21	-68.7% (active)
Nc1c(C(=O)Nc2ccncc2)sc2nc3c(cc12)CCCCC3	78.9%
